# DAX1 inh-1 = blocks DAX1 repression of SF-1 activated StAR promoter. HEK293T StAR-luciferase reporter, SF-1/DAX-1 repression relief. inhibition, % at 6.8 µM. AID 652010. actives 1.1% (n = 370,000);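 active means inhibition above the mean over all tested compounds plus 3 SD, cut at about 3.6% in these data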;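 further: 0% = DAX-1 cells with DMSO and 100% = cells lacking DAX-1 with DMSO; higher inhibition means more luminescence from relief of DAX-1 repression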
# ssDAF12 agonist = activates DAF-12 receptor from parasite S. stercoralis; actives 1% (n = 370,000); HEK293 ssDAF-12/GRIP1 lit1-tk-luc reporter, luminescence; % of 3 µM dafachronic acid response; activation, % at 6.8 µM;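 active means activation above the mean over all tested compounds plus 3 SD, cut at about 0.9% in these data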;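 further: 0% = DMSO-only wells and 100% = 3 µM delta7-dafachronic acid wells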
# hgDAF-12 ag = agonists of H. glycines DAF-12 nuclear receptor; HEK293 GAL4-hgDAF12 UAS-luciferase reporter, agonist luminescence; normalized to butyrate control; activation, % at 6.8 µM; actives 1.8% (n = 370,000);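 active means activation above a cutoff set at the mean of all screened compounds plus 3 SD, cut at about 10% in these data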;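 further: 0% = DMSO wells and 100% = sodium butyrate wells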
# DAX1 inh-2 = inhibitors of human orphan nuclear receptor DAX1 (NR0B1); P51843; HEK293 Gal4-DAX1 luciferase reporter, luminescence; inhibition, % at 6.75 µM; actives 0.99% (n = 340,000);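 active means inhibition above the mean over all tested compounds plus 3 SD, cut at about 4.2% in these data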;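 further: 0% = DAX1-transfected cells with DMSO and 100% = empty-vector control cells with DMSO; inhibition shows as a rise in luminescence from relieved DAX1 repression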
# Target sequence (P51843 207-470 limits assumed): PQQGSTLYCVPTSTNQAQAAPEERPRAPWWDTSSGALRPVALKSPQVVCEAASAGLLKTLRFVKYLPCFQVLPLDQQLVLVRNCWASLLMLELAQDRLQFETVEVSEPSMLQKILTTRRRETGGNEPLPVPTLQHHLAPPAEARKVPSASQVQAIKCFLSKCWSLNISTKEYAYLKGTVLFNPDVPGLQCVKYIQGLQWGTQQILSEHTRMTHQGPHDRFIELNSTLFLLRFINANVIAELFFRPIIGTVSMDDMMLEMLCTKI
# hcDAF12 agonist = activates DAF-12 receptor from parasite H. contortus; HEK293 hcDAF-12 lit1-tk-luc reporter, luminescence; 0% DMSO, 100% Δ7-dafachronic acid; activation, % at 6.8 µM; actives 1.4% (n = 370,000); AID 652067;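 active means activation above the mean of all tested compounds plus 3 SD, cut at about 5.5% in these data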;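 further: 100% = response to 3 µM Δ7-dafachronic acid high control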
# LXR ag = counter-screen for hcDAF-12 agonists: agonists of human LXR-beta; activation, % at 6.8 µM; AID 743027; 3,400 tested, under 10 active; HEK293 Gal4-LXR tk-luc reporter, luminescence, 24 h; normalized: DMSO 0%, positive control 100%; shares compounds with hcDAF12 agonist;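 active means mean percent activation of the reporter above a cutoff set as the average over tested compounds plus their standard deviation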
# hcDAF12 ag = confirmation of H. contortus DAF-12 agonists; shares compounds with hcDAF12 agonist; HEK293 hcDAF-12 lit1-tk-luc reporter, luminescence; % of Δ7-dafachronic acid response; activation, % at 6.8 µM; actives 61% (n = 3,400); AID 743032;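 active means mean activation across triplicate tests above the threshold derived from the earlier primary screen, cut at about 5.5% in these data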;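 further: 0% = DMSO only wells and 100% = 3 µM Δ7-dafachronic acid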
# hgDAF12 ag = confirmation of H. glycines DAF-12 agonists; shares compounds with hgDAF-12 ag; activation, % at 6.8 µM; HEK293 GAL4-hgDAF12 luciferase reporter, agonist mode; percent of butyrate response; actives 80% (n = 3,300);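 active means mean activation over triplicate wells above the hit cutoff derived from the earlier primary screen, cut at about 11% in these data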;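 further: 0% = DMSO low control and 100% = 2 mM sodium butyrate high control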
# LXRb DAF12 ctr = counter-screen for DAF-12 agonists: agonists of human LXR-beta; 3,300 tested, under 10 active; activation, % at 6.8 µM; HEK293 Gal4-LXR luciferase reporter, 24 h; shares compounds with hgDAF-12 ag; AID 743051;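 active means mean activation of the triplicate above a set limit carried over from the primary screen, none filed active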
# * hit, by the source's call; . = not tested or not shown. Only some compounds are listed: those with a hit (about 4.1% of all), similar ones and a draw of the others.
SMILES,DAX1 inh-1,ssDAF12 agonist,hgDAF-12 ag,DAX1 inh-2,hcDAF12 agonist,LXR ag,hcDAF12 ag,hgDAF12 ag,LXRb DAF12 ctr
Oc1[nH]c2ccccc2c1N=Nc1ccccc1F,1.9,0.7,15.9*,2.7,12.4*,1.4,13.7*,21.5*,0.7
CCCCCCC[C@H](N)[C@H](O)C(=O)N(C)[C@@H](CCS(C)=O)C(=O)N[C@@H](Cc1ccc(O)cc1)C(=O)O (stereo partly drawn),.,-0.8,1.1,.,-0.8,.,.,.,.
C=CCN1C(=O)[C@@H](CC(=O)NCc2ccc(C)o2)[C@]2(C(=O)OC)CCCCC=C12,0.1,-1.1,1.2,.,-0.1,.,.,.,.
CN(C)[C@H]1CCN(c2ccc3c(c2)O[C@@H]2CCN(C2)S3(=O)=O)C1,0.7,0.2,2.6,.,0.0,.,.,.,.
O=C(NCCCn1ccnc1)c1cc(-c2cccs2)on1,-0.9,-0.1,53.2*,3.9,7.6*,0.5,4.1,50.9*,0.4
CCOc1ccc(-n2c(SCC(=O)Nc3ccc(OCc4ccccc4)cc3)nnc2-c2ccc(Cl)cc2)cc1,-0.1,-0.9,0.3,.,1.4,.,.,.,.
CC(=O)N1CCCN(C(=O)CCn2nnc3ccccc32)CC1,0.4,-1.0,0.5,.,-1.2,.,.,.,.
CC1(C)CC(=O)c2cc(N=C/C(C(=O)c3ccccc3)=C(\O)c3ccccc3)c(=O)oc2C1,0.6,0.1,14.3*,5.1*,1.3,.,.,7.5,0.2
CCN(CC)C(=O)CC[C@H]1CC[C@]2(CCCN(Cc3ccncc3)C2)O1,0.4,-1.3,0.4,.,-1.4,.,.,.,.
O=C(O)C(=O)/C(=C\c1ccc([N+](=O)[O-])cc1)c1ccc2ccccc2n1,2.8,0.9,21.6*,2.0,4.9,.,.,17.9*,0.7
Cc1ccc(NC(=O)Cn2nnc3ccccc32)cc1,2.4,-0.2,9.5,.,4.6,.,.,.,.
Cc1nc(NC(=O)c2cc3ccccc3o2)sc1C,2.0,0.5,13.6*,-0.8,10.4*,1.6,8.1*,16.9*,1.0
CC(C1CC1)N(Cc1ccccc1)C(=S)Nc1ccccc1 (stereo not drawn),0.9,-1.0,4.8,0.0,-0.5,.,.,.,.
COc1ccc2nc(NC(=O)c3cnccn3)sc2c1,3.6*,1.1*,15.3*,-0.3,8.6*,1.4,4.8,15.0*,0.8
COC(=O)[C@]1(CNC(=O)Nc2ccc(C)c(Cl)c2)CC(=O)N(C)[C@@H]1c1ccccc1,-0.6,-1.8,-5.3,.,-0.9,.,.,.,.
Clc1ccc(C=NNc2ccccn2)c(Cl)c1,-1.2,-0.2,0.2,-0.3,2.4,.,.,.,.
Cc1cc2c(nc1C)CCCN2S(=O)(=O)c1ccc(C(F)(F)F)cc1,-0.1,-0.6,-1.6,.,-1.4,.,.,.,.
O=C(Nc1nc2ccc(F)cc2s1)c1cccs1,2.8,2.7*,17.8*,0.6,19.3*,1.4,8.1*,19.0*,1.3
CN(C)S(=O)(=O)c1cccc(C(=O)Nc2ccc3c(c2)CCC3)c1,2.4,0.6,22.1*,1.6,6.9*,1.3,7.4*,19.2*,0.8
COc1cc2c(cc1NC(=O)CSc1nnc(-c3ccccc3C)n1Cc1ccco1)oc1ccccc12,-2.0,-1.5,3.2,.,0.2,.,.,.,.
CCOC(=O)CC[C@H]1CC[C@]2(CCCN(S(C)(=O)=O)C2)O1,-1.0,-0.7,0.4,.,-1.4,.,.,.,.
O=C(N[C@@H]1CC[C@H]2SC[C@H](C(=O)O)N2C1=O)OCC1c2ccccc2-c2ccccc21,-0.9,0.1,-1.4,.,-1.1,.,.,.,.
C/C(=N/NC(=O)c1ccccn1)c1ccncc1,2.0,0.6,13.9*,2.3,5.3,.,.,9.5,0.3
C=CCN1C(=O)[C@@H](CC(=O)NCCc2ccccc2OC)[C@]2(C(=O)OC)CCCCC=C12,0.3,-1.2,1.3,.,-3.0,.,.,.,.
